Our source for the outcome and AC50 values is PubChem BioAssay (EPA / NIEHS).

The nature of experiment [1]: APR_HepG2_CellLoss_72hr: Apredica 72-hour HepG2 Assay for Cell Loss (AID 2282915). Particulars: high-content imaging. Put shortly:
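Cell number comes from Hoechst 33342-labelled nuclei, imaged at 20x after 3.7% formaldehyde fixation. Dosing was 0.39–200 uM, ten concentrations in duplicate, 0.5% DMSO final, for 72 h. Bidirectional fit relative to DMSO baseline.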

A short description of experiment [2]: APR_HepG2_P-H2AX_72hr: Apredica 72-hour HepG2 Assay for H2AX Phosphorylation (AID 2282916).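 Note: phospho-histone H2A.x immunostain intensity per cell marking DNA damage.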 The conditions noted are these: imaging, actives raise or lower the signal. In short, it runs like this:
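HepG2; cpd 0.39–200 uM ×10 conc, duplicates; 0.5% DMSO; 72 hr. Fix 3.7% formaldehyde 30 min RT, 0.5% Triton X-100 10 min. Anti-phospho-H2A.x 1:200 + Hoechst 2 ug/mL, 60 min RT; ArrayScan imaging.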

A short description of experiment [3]: APR_HepG2_MitoMembPot_72hr: Apredica 72-hour HepG2 Assay for Mitochondrial Membrane Potential (AID 2282917). Particulars: imaging, actives raise or lower the signal. In short, it runs like this: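 Membrane potential read by MitoTracker Red CMXRos (250 nM, 30 min, pre-fixation) fluorescence imaging of HepG2 after 72 hr exposure. Ten concentrations, 0.39–200 uM, duplicate wells, 0.5% DMSO; fitted in both directions against DMSO baseline.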

Experiment [4] is described as follows: APR_HepG2_MitoticArrest_72hr: Apredica 72-hour HepG2 Assay for Mitotic Arrest (AID 2282918). Particulars: high-content imaging, actives raise or lower the signal. Put shortly: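 Read-out is phospho-histone H3 immunofluorescence with Hoechst nuclear segmentation, imaged at 20x. Human HepG2 liver cells received ten concentrations (0.39–200 uM, final DMSO 0.5% v/v) for 72 hr before fixation. Gain or loss of signal was fitted relative to DMSO.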

Experiment [5] can be described thus: APR_HepG2_MicrotubuleCSK_72hr: Apredica 72-hour HepG2 Assay for Microtubule CSK Stabilty (AID 2282919). Particulars: HepG2 microtubule cytoskeleton, high-content imaging, actives raise or lower the signal. In short, it runs like this: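 Read-out is tubulin fluorescence intensity from high-content imaging of HepG2 cells, with nuclei identified by Hoechst 33342. Treatment lasts 72 h at 0.39–200 uM, and curves are fitted bidirectionally against the DMSO negative control.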

A short description of experiment [6]: APR_HepG2_P-H2AX_24hr: Apredica 24-hour HepG2 Assay for H2AX Phosphorylation (AID 2282920). The conditions noted are these: high-content imaging, actives raise or lower the signal. In short, it runs like this: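 HepG2, 24 hr, cpd 0.39–200 uM (10 conc, duplicate), DMSO 0.5% v/v final. Fix 3.7% formaldehyde, Triton X-100 permeabilize, anti-phospho-H2A.x 1:200 + Hoechst 2 ug/mL. Imaged, bidirectional fit vs DMSO.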

The nature of experiment [7]: APR_HepG2_StressKinase_72hr: Apredica 72-hour HepG2 Assay for Stress Kinase (AID 2282921). The conditions noted are these: HepG2 stress kinase (phospho-c-Jun) imaging, actives raise or lower the signal. Put shortly:
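Dose 0.39–200 uM (10 pts, duplicate), 0.5% DMSO; 72 h; fix 3.7% formaldehyde 30 min RT; Triton permeabilize; anti-phospho-c-Jun/Cy3 + Hoechst 60 min RT; image 20x; fit gain/loss vs DMSO.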

Experiment [8] in a line: APR_HepG2_MitoMass_72hr: Apredica 72-hour HepG2 Assay for Mitochondrial Mass (AID 2282924).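 Note: MitoTracker Red CMXRos stain intensity per cell imaged as mitochondrial mass.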 Particulars: high-content imaging, actives raise or lower the signal. Put shortly:
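HepG2, 72 hr cmpd, 10 conc 0.39–200 uM in dup, DMSO 0.5% v/v. MitoTracker Red CMXRos 250 nM 30 min pre-fix; formaldehyde 3.7% fix 30 min RT. HCS imaging, gain/loss fit vs DMSO.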

Experiment [9] is described as follows: APR_HepG2_StressKinase_24hr: Apredica 24-hour HepG2 Assay for Stress Kinase (AID 2282922). The conditions noted are these: HepG2 stress kinase (phospho-c-Jun) imaging, actives raise or lower the signal. In short, it runs like this: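 HepG2, 24 hr dosing, 0.39–200 uM in duplicate, 0.5% DMSO; formaldehyde fix (3.7%), 0.5% Triton X-100; anti-phospho-c-Jun + Cy3 secondary, Hoechst counterstain; ArrayScan imaging; bidirectional curve fit vs DMSO baseline.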

Experiment [10] is described as follows: APR_HepG2_p53Act_72hr: Apredica 72-hour HepG2 Assay for p53 Activation (AID 2282923).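 Note: average cellular p53 protein immunofluorescence intensity in HepG2 cells.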 The conditions noted are these: high-content imaging, actives raise or lower the signal. Put shortly: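 10-pt conc. 0.39–200 uM, duplicate, 0.5% DMSO; 72 hr exposure; 3.7% formaldehyde fix, 0.5% Triton perm; sheep anti-p53/Cy5 + Hoechst; ArrayScan 20x, 6 images/well; gain/loss fit vs DMSO.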

Calls of active or inactive are those of the source. Rule for the calls: active = hit-call score of the fitted dose curve at least 0.9, where 1 is the maximum; inactive = score below 0.9.

Consider `O=C(O)c1c(Cl)ccc2cc(Cl)cnc12`, for which the result in [1], in experiment [2], in experiment [3], in experiment [4], in experiment [5] and in experiment [6] was inactive. In addition, the compound was called inactive in [7] and in experiment [8].
As a reminder, the AC50 is the concentration giving half of the maximal activity seen. As to `N#Cc1c[nH]cc1-c1cccc2c1OC(F)(F)O2`, the AC50 was 13 µM (active) in [1], 16.1 µM (active) in [2], 19.3 µM (active) in [5] and 3.5 µM (active) in experiment [8]. The compound was called inactive in [3], in experiment [4], in [6], in experiment [9] and in experiment [10].
With `CS(=O)(=O)c1cc(C(F)(F)F)ccc1C(=O)c1cnoc1C1CC1`, the outcome in experiment [1], in [2], in experiment [3], in experiment [4], in [5] and in experiment [6] was inactive. Also, the result in [7], in [9], in experiment [10] and in [8] was inactive.
As to `CCCN(CC)CC1COC2(CCC(C(C)(C)C)CC2)O1` (configuration not stated), the AC50 in experiment [1] was 69.3 µM (active); in experiment [2], 80.6 µM (active); in experiment [4] it was 70.2 µM (active); in [5], 62.5 µM (active). Besides, the compound was called inactive in experiment [3], in experiment [6], in [7], in [9], in experiment [10] and in experiment [8].
Take `COP(=S)(OC)Oc1ccc([N+](=O)[O-])c(C)c1`: the AC50 in [1] is 87.9 µM (active). For the same compound, the compound was called inactive in experiment [2], in experiment [3], in experiment [4], in [5], in [6] and in [7]. Besides, the compound was classed as inactive in experiment [9], in experiment [10] and in experiment [8].
Regarding `CO/N=C(/C1=NOCCO1)c1ccccc1Oc1ncnc(Oc2ccccc2Cl)c1F`, the half-maximal activity concentration (AC50) in experiment [1] was 6.52 µM (active); in [3], 12.7 µM (active); in experiment [5], 7.25 µM (active). Moreover, the compound was called inactive in experiment [2], in experiment [4], in [6], in experiment [9], in experiment [10] and in [8].
`CCN(CC)c1nc(C)cc(OP(=S)(OC)OC)n1`: the outcome in [1], in experiment [2], in [3], in [4], in experiment [5] and in experiment [6] was inactive. In addition, the call in experiment [7], in experiment [9], in [10] and in experiment [8] was inactive.
As for `O=P(O)(O)CCCl`, the call in experiment [1], in [2], in [3], in experiment [4], in experiment [5] and in experiment [6] was inactive. In addition, the compound was classed as inactive in experiment [7], in experiment [9], in experiment [10] and in experiment [8].
With `O=C1C2CC=CCC2C(=O)N1SC(Cl)(Cl)Cl` (configuration not stated), the AC50 in experiment [1] is 100 µM (active); in [2] it was 88.1 µM (active); in [4] it was 100 µM (active); in experiment [6] it was 45.2 µM (active); in experiment [9] it was 28.1 µM (active). Further, the compound was classed as inactive in experiment [3], in experiment [5], in experiment [7], in [10] and in [8].
As for `O=C(Nc1ccccc1-c1ccc(Cl)cc1)c1cccnc1Cl`, the outcome in [1], in [2], in experiment [3], in experiment [4], in experiment [5] and in [6] was inactive. In addition, the outcome in [7], in experiment [9], in [10] and in experiment [8] was inactive.
As for `CCOC(=O)C(C)OC(=O)c1cc(Oc2ccc(C(F)(F)F)cc2Cl)ccc1[N+](=O)[O-]` (configuration not stated), the AC50 was 41 µM (active) in [1] and 19.8 µM (active) in [3]. Besides, the call in [2], in [4], in [5], in [6], in [7] and in experiment [10] was inactive. Besides, the outcome in experiment [8] was inactive.
Take `COc1cc(Cl)c(OC)cc1Cl`: the result in experiment [1], in experiment [2], in experiment [3], in experiment [4], in experiment [5] and in [6] was inactive. The compound was called inactive in [7], in experiment [10] and in [8].
For `CC(C)C1(C)N=C(c2ncccc2C(=O)O)NC1=O` (configuration not stated), the result in experiment [1], in experiment [2], in [3], in experiment [4], in [5] and in [6] was inactive. Further, the compound was classed as inactive in experiment [7], in experiment [9], in experiment [10] and in [8].
In the case of `COC(=O)N(C(=O)N1CO[C@@]2(C(=O)OC)Cc3cc(Cl)ccc3C2=N1)c1ccc(OC(F)(F)F)cc1`, the compound was classed as inactive in experiment [1], in experiment [2], in [3], in [4], in [5] and in experiment [6]. The outcome in experiment [7], in experiment [10] and in experiment [8] was inactive.
On to `CCOc1nc(C(Cl)(Cl)Cl)ns1`, for which the call in [1], in [2], in experiment [3], in [4], in experiment [5] and in experiment [6] was inactive. For the same compound, the compound was classed as inactive in experiment [7], in [9], in experiment [10] and in experiment [8].
Turning to `N#CN=C1SCCN1Cc1ccc(Cl)nc1`, the compound was classed as inactive in experiment [1], in experiment [2], in [3], in experiment [4], in experiment [5] and in [6]. Moreover, the compound was classed as inactive in experiment [7], in [10] and in experiment [8].
On to `COC(=O)c1c(C(F)F)nc(C(F)(F)F)c(C2=NCCS2)c1CC(C)C`, for which the AC50 in experiment [1] was 60.5 µM (active); in experiment [5], 72.7 µM (active). The outcome in [2], in experiment [3], in experiment [4], in experiment [6], in experiment [7] and in experiment [9] was inactive. The result in [10] and in experiment [8] was inactive.
